# Records with an inconclusive call do not appear. Entries that show only a call come without a potency. Activity calls are given as the source filed them. The call rests on the fitted dose curve; in most records, active means well fitted curve in the direction sought with a large enough effect; inconclusive means small, poorly fitted or top-dose-only effect, or another doubt; inactive means no such curve, though single readings can be large; an effect the other way counts as inactive or inconclusive.
# Key:
# [1] = Tertiary RLuc qRT-PCR qHTS assay for Zika virus inhibitors (AID 1347169); settings: infected Vero cells, reporter luminescence, 48-72 h; series mostly up to 45.9 µM; further: top concentration of the series differs between compounds; nearly all actives have a fitted effect of over 55% in size
# How it was run: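 Luminescence read-out: live-cell Renilla luciferase substrate applied to infected Vero cells, signal measured after 1-1.5 hrs. Cells had received compound before ZIKV-RLuc (Cambodian strain, MOI 1-2) infection and were incubated 48-72 hrs at 37 degrees C.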
# [2] = OV-KATE Cancer Cell Toxicity qHTS against the NCATS CANVASS Library (AID 1347345); settings: OV-KATE cells viability, CellTiter-Glo luminescence, 72 h; series mostly up to 38.3 µM
# How it was run: (§1)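 Cells were seeded at 1000 per well, allowed 4 h at 37 degrees C/5% CO2, then pin-treated with an 11-point compound series. After 72 h, viability was read as CellTiter-Glo luminescence following 15min at room temperature.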
# [3] = HPAF-II Cancer Cell Toxicity qHTS against the NCATS CANVASS Library (AID 1347346); settings: HPAF-II viability, CellTiter-Glo ATP luminescence, 72 h; series mostly up to 38.3 µM; further: nearly all actives have a fitted effect of over 55% in size
# How it was run: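 Luminescence from CellTiter-Glo, added after 72 h compound exposure and a 15 min room-temperature incubation, served as the viability readout. HPAF-II cells (1000/well) received an 11-point concentration series.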
# [4] = UWB1.289 Cancer Cell Toxicity qHTS against the NCATS CANVASS Library (AID 1347347); settings: UWB1.289 viability, CellTiter-Glo luminescence, 72 h; series mostly up to 38.3 µM; further: nearly all actives have a fitted effect of over 60% in size
# How it was run: as §1
# [5] = OV-SAHO Cancer Cell Toxicity qHTS against the NCATS CANVASS Library (AID 1347348); settings: OV-SAHO viability, CellTiter-Glo luminescence, 72 h; series mostly up to 38.3 µM; further: nearly all actives have a fitted effect of over 55% in size
# How it was run: as §1
# [6] = Panc-1005 Cancer Cell Toxicity qHTS against the NCATS CANVASS Library (AID 1347349); settings: Panc-1005 viability, CellTiter-Glo luminescence, 72 h; series mostly up to 38.3 µM; further: nearly all actives have a fitted effect of over 60% in size
# From the text: Natural products and their derivatives continue to be wellsprings of nascent therapeutic potential. However, many laboratories have limited resources for biological evaluation, leaving their previously isolated or synthesized compounds largely or completely untested. To address this issue, the Canvass library of natural products was assembled (https://tripod.nih.gov/canvass), in collaboration with academic and industry researchers, for quantitative high-throughput screening (qHTS) across a diverse set of cell-based and biochemical assays. The pure (>85% purity by liquid chromatography/mass spectrometry [LC/MS]) Canvass library of 346 natural products were submitted by 45 academic laboratories and companies around the world. […] The library was formatted into 1536-well plates and evaluated in 50 qHTS (in an 11-pnt concentration series) bioassays with broad scope of disease-relevant mechanisms. The resulting data set from 50 different assays was then systematically analyzed to identify overall trends and specific natural products with interesting biological activities. […]
# Cancer Cell Toxicity protocol for cell lines COV-362, OV-KATE, OV-SAHO, UWB1.289, UWB1.289-WTBRCA1, HEK-293, HPAF-II, Panc-1005, SW1088, or U-118MG. […] Luminescence signal was acquired via the ViewLux plate reader (PerkinElmer) using a clear filter, 2 second exposure and 2x binning settings.
# [7] = SW1088 Cancer Cell Toxicity qHTS against the NCATS CANVASS Library (AID 1347350); settings: SW1088 viability, CellTiter-Glo luminescence, 72 h; series mostly up to 38.3 µM; further: nearly all actives have a fitted effect of over 75% in size
# How it was run: as §1
smiles,measurement,setting,value
O=C1NC(=O)/C(=C/c2ccc(-c3ccc(F)cc3O)o2)S1,Potency,[1],inactive
O=C(O)c1cc(O)c(O)c(O)c1,outcome,[2],inactive
same,outcome,[3],inactive
same,outcome,[4],inactive
same,outcome,[5],inactive
same,outcome,[6],inactive
same,outcome,[7],inactive
O=c1cc(-c2ccccc2)oc2c(O)c(O)ccc12,outcome,[3],inactive

# Reference: PubChem BioAssay (NCATS)
